Measured values taken from the supplement of paper PMC10849652.
About 8,800 targets were measured; listed, in parts, are those with a hit and a random draw of the rest. About 0.5% of all pairs of compound and target were hits.

Tests used:
Assay in all cases: log2 fold change, soluble protein after heating vs DMSO (PISA); higher = thermal stabilisation; K562 lysate, 10 uM; active = over 0.2 and 3.5 SD of the protein, either way, in both replicates (recomputed)
erlotinib = compound: C#Cc1cccc(Nc2ncnc3cc(OCCOC)c(OCCOC)cc23)c1 [erlotinib]
Method in brief: (§1)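 A 30 min treatment with 10 μM compound was applied to crude K562 extract at 1 mg/mL protein in PBS pH 7.4 with 1 mM MgCl2. Heating for 3 min spanned 48°C-58°C, after which aliquots were pooled, adjusted to 0.5% NP-40 at 4°C and spun at 21,000xg for 90 min. TMTpro 16plex LC-MS/MS of the supernatant, with channel sums equalised, gave values recorded as log-two fold change in thermal stability against solvent controls, from duplicates.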

[1] = compound: C/C(=N\NC(=O)C1=CC(=CC=C1)S(=O)(=O)N2CCOCC2)/C3=C(C=CC(=C3)Cl)O
Method in brief: as §1

[2] = compound: C1=CC(=CC=C1C2=NC3=C(N2)C=C(C=C3)C(=O)N)OC4=CC=C(C=C4)Cl
Method in brief: as §1

[3] = compound: C1=CC2=C(C=CC(=C2)/C=C\3/C(=O)NC(=NCC4=CC=CS4)S3)N=C1
Method in brief: as §1

[4] = compound: C1=CC2=NC=CN=C2C=C1/C=C/3\C(=O)NC(=O)S3
Method in brief: as §1

[5] = compound: C1=CC=C(C=C1)C2=NC(=C(N2)C3=CC=NC=C3)C4=CC(=C(C=C4)Cl)O
Method in brief: as §1

[6] = compound: C1=CC=C2C(=C1)C3=NNC4=CC=CC(=C43)C2=O
Method in brief: as §1

[7] = compound: C1CCN(C1)C(=O)NC2=CC=CC(=C2)NC3=NC=C(C(=N3)NCCC4=CN=CN4)Br
Method in brief: as §1

[8] = compound: C1CN(CCC1(CC2=CC=C(C=C2)Cl)N)C3=NC=NC4=C3C=CN4
Method in brief: as §1

IRAK-1-4 Inhibitor I = compound: C1COCCN1CCN2C3=CC=CC=C3N=C2NC(=O)C4=CC(=CC=C4)[N+](=O)[O-] [IRAK-1-4 Inhibitor I]
Method in brief: as §1

ibrutinib = compound: C=CC(=O)N1CCC[C@@H](n2nc(-c3ccc(Oc4ccccc4)cc3)c3c(N)ncnc32)C1 [ibrutinib]
Method in brief: as §1

[9] = compound: CC(=O)c1cnc2ccc(-c3cc(Cl)c(O)c(Cl)c3)nc2c1N[C@H]1CC[C@H](CN(C)C)CC1
Method in brief: as §1

ralimetinib = compound: CC(C)(C)Cn1c(N)nc2ccc(-c3[nH]c(C(C)(C)C)nc3-c3ccc(F)cc3)nc21 [ralimetinib]
Method in brief: as §1

[10] = compound: CC(C)(O)CC(=O)NCCn1ccc2ncnc(Nc3ccc(Oc4cccc(C(F)(F)F)c4)c(Cl)c3)c21
Method in brief: as §1

[11] = compound: CC(C)C1=C2N=C(C=C(N2N=C1)NCC3=CC=CC=C3)NCCCCCCN
Method in brief: as §1

[12] = compound: CC1=C(C(CC(=O)N1)C2=CC=C(C=C2)C(F)(F)F)C(=O)NC3=C(C=C4C(=C3)C=NN4)F
Method in brief: as §1

[13] = compound: CC1=C(C2=C(C=C1)C(=O)C3=CC=CC=C3N2CCCN)C
Method in brief: as §1

[14] = compound: CC1=C(C=C(C=C1)NC(=O)C2=CC(=CC=C2)C(C)(C)C#N)NC3=CC4=C(C=C3)N=CN(C4=O)C
Method in brief: as §1

[15] = compound: CC1=C(C=C(C=C1)NC(=O)C2=CC(=CC=C2)N(C)C)NC(=O)C3=CC=C(C=C3)O
Method in brief: as §1

[16] = compound: CC1=CC=C(C=C1)SC2=C3C=C(SC3=CN=C2)C(=O)N
Method in brief: as §1

Measured: log2 fold change

PWP2 (UniProt Q15269)
Sequence of UniProt Q15269 (Q15269 whole entry, looked up): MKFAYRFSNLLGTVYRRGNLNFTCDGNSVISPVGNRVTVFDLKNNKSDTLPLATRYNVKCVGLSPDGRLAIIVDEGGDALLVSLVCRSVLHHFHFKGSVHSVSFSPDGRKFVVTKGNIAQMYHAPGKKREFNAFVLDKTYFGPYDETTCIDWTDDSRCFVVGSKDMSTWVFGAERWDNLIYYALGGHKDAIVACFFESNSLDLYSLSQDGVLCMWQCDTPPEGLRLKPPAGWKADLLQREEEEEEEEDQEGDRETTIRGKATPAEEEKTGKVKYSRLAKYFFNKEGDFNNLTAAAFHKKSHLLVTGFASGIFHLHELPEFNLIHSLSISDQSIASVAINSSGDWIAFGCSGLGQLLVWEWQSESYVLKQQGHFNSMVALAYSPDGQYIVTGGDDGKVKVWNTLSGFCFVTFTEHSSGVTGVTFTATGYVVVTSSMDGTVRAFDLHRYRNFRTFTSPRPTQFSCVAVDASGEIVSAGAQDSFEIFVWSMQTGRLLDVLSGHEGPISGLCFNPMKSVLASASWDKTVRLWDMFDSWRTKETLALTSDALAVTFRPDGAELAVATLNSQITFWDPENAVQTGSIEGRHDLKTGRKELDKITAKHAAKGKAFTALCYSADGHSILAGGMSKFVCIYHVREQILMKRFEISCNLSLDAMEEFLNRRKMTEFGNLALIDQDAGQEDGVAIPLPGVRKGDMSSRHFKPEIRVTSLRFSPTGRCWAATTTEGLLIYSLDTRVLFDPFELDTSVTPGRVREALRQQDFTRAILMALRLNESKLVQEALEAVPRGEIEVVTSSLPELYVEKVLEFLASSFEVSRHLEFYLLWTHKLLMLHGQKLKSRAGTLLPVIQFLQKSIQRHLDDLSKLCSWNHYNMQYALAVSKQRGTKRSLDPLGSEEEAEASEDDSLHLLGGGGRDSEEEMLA
inactive: erlotinib 0.051 | [1] -0.076 | [2] -0.036 | [3] 0.02 | [4] 0.015 | [5] -0.012 | [6] -0.013 | [7] 0.018 | [8] 0.04 | IRAK-1-4 Inhibitor I -0.027 | ibrutinib 0.003 | [9] -0.021 | ralimetinib 0.048 | [10] 0.027 | [11] 0.009 | [12] 0.037 | [13] -0.014 | [14] -0.035 | [15] 0.018 | [16] 0.015

PRKAB2 (UniProt O43741)
Sequence of UniProt O43741 (O43741 whole entry, looked up): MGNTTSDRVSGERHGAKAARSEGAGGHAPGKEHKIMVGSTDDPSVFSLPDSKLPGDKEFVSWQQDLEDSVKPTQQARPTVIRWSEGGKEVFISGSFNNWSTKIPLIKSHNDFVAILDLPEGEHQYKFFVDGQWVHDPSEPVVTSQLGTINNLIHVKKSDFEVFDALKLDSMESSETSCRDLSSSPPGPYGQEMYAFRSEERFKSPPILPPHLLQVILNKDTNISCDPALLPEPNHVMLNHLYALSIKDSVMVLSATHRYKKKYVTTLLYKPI
inactive: erlotinib -0.032 | [1] -0.165 | [2] 0.096 | [3] -0.041 | [4] 0.031 | [5] 0.039 | [6] 0.153 | [7] 0.196 | [8] 0.042 | IRAK-1-4 Inhibitor I 0.24 | ibrutinib -0.041 | [9] -0.018 | ralimetinib 0.093 | [10] -0.129 | [11] -0.025 | [12] 0.086 | [13] -0.066 | [14] -0.082 | [15] 0.035 | [16] -0.008

PTGR2 (UniProt Q8N8N7)
Sequence of UniProt Q8N8N7 (Q8N8N7 whole entry, looked up): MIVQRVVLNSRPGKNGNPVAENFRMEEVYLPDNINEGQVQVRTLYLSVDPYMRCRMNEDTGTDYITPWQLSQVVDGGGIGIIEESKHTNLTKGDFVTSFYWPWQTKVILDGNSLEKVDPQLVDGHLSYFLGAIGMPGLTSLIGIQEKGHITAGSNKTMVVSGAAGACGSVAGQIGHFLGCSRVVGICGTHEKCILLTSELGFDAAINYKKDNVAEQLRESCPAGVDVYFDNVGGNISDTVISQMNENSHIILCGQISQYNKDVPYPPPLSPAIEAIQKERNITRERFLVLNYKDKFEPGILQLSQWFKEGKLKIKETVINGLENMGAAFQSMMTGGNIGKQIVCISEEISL
inactive: erlotinib 0.01 | [1] 0.064 | [2] 0.001 | [3] 0.065 | [4] -0.041 | [5] 0.054 | [6] 0.016 | [7] 0.015 | [8] 0.001 | IRAK-1-4 Inhibitor I -0.035 | ibrutinib -0.006 | [9] 0.026 | ralimetinib 0.019 | [10] 0.068 | [11] -0.042 | [12] -0.011 | [13] -0.024 | [14] 0.006 | [15] 0.037 | [16] 0.029

PPME1 isoform 4 (UniProt Q9Y570)
Sequence of UniProt Q9Y570 (Q9Y570 whole entry, looked up): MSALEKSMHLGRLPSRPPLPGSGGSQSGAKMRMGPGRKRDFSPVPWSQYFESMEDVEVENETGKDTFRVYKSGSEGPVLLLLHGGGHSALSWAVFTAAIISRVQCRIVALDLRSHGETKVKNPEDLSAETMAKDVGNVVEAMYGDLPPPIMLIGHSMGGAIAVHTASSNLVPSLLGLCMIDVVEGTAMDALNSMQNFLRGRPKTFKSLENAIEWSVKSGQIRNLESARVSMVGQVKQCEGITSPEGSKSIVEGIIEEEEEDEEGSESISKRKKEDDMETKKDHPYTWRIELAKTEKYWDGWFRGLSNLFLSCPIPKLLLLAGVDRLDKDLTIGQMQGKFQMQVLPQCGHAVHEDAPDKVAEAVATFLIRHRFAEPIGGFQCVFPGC
inactive: erlotinib -0.002 | [1] -0.006 | [2] 0.023 | [3] -0.005 | [4] -0.035 | [5] 0.017 | [6] 0.065 | [7] 0.013 | [8] 0.01 | IRAK-1-4 Inhibitor I -0.006 | ibrutinib 0.042 | [9] 0.009 | ralimetinib 0.008 | [10] 0.018 | [11] -0.001 | [12] -0.021 | [13] -0.004 | [14] -0.011 | [15] -0.023 | [16] 0.012

PPP2R3C (UniProt Q969Q6)
Sequence of UniProt Q969Q6 (Q969Q6 whole entry, looked up): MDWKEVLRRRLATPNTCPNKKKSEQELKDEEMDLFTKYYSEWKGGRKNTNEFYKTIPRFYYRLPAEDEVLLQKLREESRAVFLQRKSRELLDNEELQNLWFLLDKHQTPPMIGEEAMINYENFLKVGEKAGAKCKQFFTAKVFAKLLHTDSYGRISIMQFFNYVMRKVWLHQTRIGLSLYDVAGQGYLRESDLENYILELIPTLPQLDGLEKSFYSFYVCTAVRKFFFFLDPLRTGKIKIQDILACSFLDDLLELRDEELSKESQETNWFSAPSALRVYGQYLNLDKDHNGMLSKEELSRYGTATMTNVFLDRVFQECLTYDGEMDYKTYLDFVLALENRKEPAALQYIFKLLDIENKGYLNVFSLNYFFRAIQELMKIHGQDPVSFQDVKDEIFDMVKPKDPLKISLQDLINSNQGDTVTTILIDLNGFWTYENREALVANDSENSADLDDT
inactive: erlotinib -0.061 | [1] -0.009 | [2] -0.126 | [3] -0.025 | [4] -0.019 | [5] 0.033 | [6] -0.032 | [7] -0.023 | [8] -0.035 | IRAK-1-4 Inhibitor I -0.018 | ibrutinib 0.108 | [9] 0.089 | ralimetinib 0.109 | [10] 0.036 | [11] -0.088 | [12] 0.021 | [13] -0.02 | [15] 0.048 | [16] 0.196

PRKAR2B (UniProt P31323)
Sequence of UniProt P31323 (P31323 whole entry, looked up): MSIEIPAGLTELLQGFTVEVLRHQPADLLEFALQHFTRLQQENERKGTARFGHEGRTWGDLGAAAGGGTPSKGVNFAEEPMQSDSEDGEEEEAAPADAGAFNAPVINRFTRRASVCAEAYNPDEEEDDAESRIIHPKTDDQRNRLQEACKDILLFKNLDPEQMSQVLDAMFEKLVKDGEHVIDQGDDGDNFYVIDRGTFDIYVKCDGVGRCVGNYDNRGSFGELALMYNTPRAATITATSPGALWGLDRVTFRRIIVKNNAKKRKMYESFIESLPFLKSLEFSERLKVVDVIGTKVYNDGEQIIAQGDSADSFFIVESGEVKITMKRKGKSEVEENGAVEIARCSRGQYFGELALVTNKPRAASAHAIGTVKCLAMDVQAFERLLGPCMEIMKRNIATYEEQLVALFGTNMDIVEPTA
inactive: erlotinib 0 | [1] 0.066 | [2] -0.022 | [3] -0.025 | [4] 0.018 | [5] -0.03 | [6] -0.116 | [7] -0.16 | [8] -0.131 | IRAK-1-4 Inhibitor I -0.016 | ibrutinib -0.017 | [9] 0.008 | ralimetinib 0.007 | [10] -0.01 | [11] 0.022 | [12] 0.015 | [13] -0.004 | [14] 0.027 | [15] 0.031 | [16] 0.03

PDXK (UniProt O00764)
Sequence of UniProt O00764 (O00764 whole entry, looked up): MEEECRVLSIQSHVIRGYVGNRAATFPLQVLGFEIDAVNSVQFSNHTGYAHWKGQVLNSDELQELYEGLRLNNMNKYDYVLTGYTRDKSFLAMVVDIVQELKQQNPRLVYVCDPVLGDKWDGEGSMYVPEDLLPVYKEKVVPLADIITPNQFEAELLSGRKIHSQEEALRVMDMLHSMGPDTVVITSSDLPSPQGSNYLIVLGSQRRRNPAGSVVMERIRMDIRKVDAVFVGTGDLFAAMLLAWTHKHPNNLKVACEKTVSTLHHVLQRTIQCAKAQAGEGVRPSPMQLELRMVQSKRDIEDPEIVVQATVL
inactive: erlotinib -0.003 | [1] 0.02 | [2] 0.103 | [3] -0.019 | [4] -0.02 | [5] -0.008 | [6] 0.021 | [7] 0.037 | [8] -0.012 | IRAK-1-4 Inhibitor I 0.018 | ibrutinib 0.007 | [9] 0.014 | ralimetinib 0.01 | [10] -0.006 | [11] -0.009 | [12] 0.017 | [13] -0.058 | [14] 0.016 | [15] -0.029 | [16] -0.001

PIP4K2A (UniProt P48426)
Sequence of UniProt P48426 (P48426 whole entry, looked up): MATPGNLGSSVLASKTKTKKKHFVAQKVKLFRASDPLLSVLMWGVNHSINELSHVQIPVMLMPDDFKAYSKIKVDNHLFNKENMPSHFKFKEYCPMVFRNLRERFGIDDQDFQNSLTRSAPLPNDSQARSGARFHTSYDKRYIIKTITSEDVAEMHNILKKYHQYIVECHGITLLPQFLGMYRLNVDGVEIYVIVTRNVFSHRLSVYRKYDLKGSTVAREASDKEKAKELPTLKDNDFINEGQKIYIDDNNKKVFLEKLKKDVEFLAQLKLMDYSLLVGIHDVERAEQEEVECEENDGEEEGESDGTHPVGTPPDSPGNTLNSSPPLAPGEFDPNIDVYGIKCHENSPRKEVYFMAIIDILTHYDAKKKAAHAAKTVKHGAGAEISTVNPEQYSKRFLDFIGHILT
inactive: erlotinib -0.04 | [2] 0.032 | [3] 0.001 | [4] 0.225 | [5] 0.135 | [6] 0.105 | [7] 0.103 | [8] -0.006 | IRAK-1-4 Inhibitor I -0.007 | ibrutinib -0.052 | [9] 0.086 | ralimetinib 0.032 | [10] -0.053 | [11] -0.043 | [12] -0.017 | [13] -0.019 | [14] -0.002 | [15] -0.028 | [16] -0.026
active: [1] -0.239

POC5 (UniProt Q8NA72)
inactive: erlotinib -0.022 | [1] -0.083 | [2] -0.01 | [3] 0.069 | [4] -0.025 | [5] 0.039 | [6] -0.144 | [7] 0.045 | [8] 0.043 | IRAK-1-4 Inhibitor I 0.069 | ibrutinib 0.013 | [9] -0.063 | ralimetinib 0.062 | [10] -0.029 | [11] 0.101 | [12] 0.015 | [13] 0.026 | [14] -0.015 | [15] 0 | [16] -0.02

PRC1 (UniProt O43663)
Sequence of UniProt O43663 (O43663 whole entry, looked up): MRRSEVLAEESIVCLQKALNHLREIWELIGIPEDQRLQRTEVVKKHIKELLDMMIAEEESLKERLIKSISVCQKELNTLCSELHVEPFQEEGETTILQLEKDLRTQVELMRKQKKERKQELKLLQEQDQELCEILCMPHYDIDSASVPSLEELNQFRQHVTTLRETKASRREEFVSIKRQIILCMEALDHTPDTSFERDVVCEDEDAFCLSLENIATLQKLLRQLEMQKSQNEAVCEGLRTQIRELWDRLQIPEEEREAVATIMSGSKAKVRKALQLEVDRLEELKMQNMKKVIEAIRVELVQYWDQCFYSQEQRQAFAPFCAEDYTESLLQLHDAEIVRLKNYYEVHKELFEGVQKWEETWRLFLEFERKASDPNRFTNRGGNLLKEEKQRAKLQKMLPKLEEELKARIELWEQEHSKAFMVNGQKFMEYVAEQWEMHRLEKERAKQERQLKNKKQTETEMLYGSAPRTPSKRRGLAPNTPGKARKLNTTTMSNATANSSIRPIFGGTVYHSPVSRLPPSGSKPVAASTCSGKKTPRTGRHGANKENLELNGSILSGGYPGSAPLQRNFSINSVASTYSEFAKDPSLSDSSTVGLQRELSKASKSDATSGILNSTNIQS
inactive: erlotinib 0.026 | [1] 0.027 | [2] 0.013 | [3] -0.026 | [4] -0.004 | [5] 0.059 | [6] -0.054 | [7] -0.011 | [8] 0.126 | IRAK-1-4 Inhibitor I 0.008 | ibrutinib -0.007 | [9] 0.009 | ralimetinib -0.016 | [10] 0.01 | [11] 0.01 | [12] 0.039 | [13] -0.006 | [14] 0.025 | [15] 0.021 | [16] 0.059

PTK2 (UniProt Q05397)
inactive: erlotinib -0.018 | [1] -0.009 | [2] 0.045 | [3] -0.031 | [4] -0.045 | [5] -0.02 | [6] 0.271 | [7] 0.32 | [8] -0.045 | IRAK-1-4 Inhibitor I 0.22 | ibrutinib 0.085 | [9] 0.188 | ralimetinib -0.002 | [10] 0.044 | [11] -0.015 | [12] -0.024 | [13] 0.011 | [14] -0.054 | [15] -0.007 | [16] -0.128

PCF11 (UniProt O94913)
inactive: erlotinib 0.031 | [1] -0.063 | [2] 0.014 | [3] 0.008 | [4] -0.044 | [5] -0.025 | [6] -0.028 | [7] 0.005 | [8] 0.005 | IRAK-1-4 Inhibitor I -0.017 | ibrutinib -0.027 | [9] -0.006 | ralimetinib -0.005 | [10] -0.02 | [11] 0.022 | [12] 0.03 | [13] -0.02 | [14] -0.021 | [15] 0.045 | [16] -0.02

PRPF38A (UniProt Q8NAV1)
Sequence of UniProt Q8NAV1 (Q8NAV1 whole entry, looked up): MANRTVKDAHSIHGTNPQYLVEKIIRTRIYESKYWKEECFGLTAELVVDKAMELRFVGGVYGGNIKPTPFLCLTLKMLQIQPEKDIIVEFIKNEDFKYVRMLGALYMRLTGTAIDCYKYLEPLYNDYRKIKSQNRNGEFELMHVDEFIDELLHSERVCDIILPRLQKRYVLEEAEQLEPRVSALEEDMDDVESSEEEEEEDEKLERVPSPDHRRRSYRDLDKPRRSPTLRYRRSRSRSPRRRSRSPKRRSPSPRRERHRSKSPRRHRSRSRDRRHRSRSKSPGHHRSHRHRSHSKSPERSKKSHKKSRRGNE
inactive: erlotinib -0.012 | [1] -0.016 | [2] 0.049 | [3] -0.025 | [4] 0.044 | [5] 0.05 | [6] 0.042 | [7] 0.005 | [8] -0.018 | IRAK-1-4 Inhibitor I 0.057 | ibrutinib 0 | [9] -0.001 | ralimetinib 0.01 | [10] -0.011 | [11] 0.054 | [12] 0.027 | [13] -0.128 | [14] 0.094 | [15] -0.075 | [16] 0.018

PMPCA (UniProt Q10713)
inactive: erlotinib -0.034 | [1] -0.012 | [2] 0.073 | [3] 0.008 | [4] -0.006 | [5] 0.043 | [6] -0.014 | [7] -0.026 | [8] -0.012 | IRAK-1-4 Inhibitor I 0.007 | ibrutinib -0.052 | [9] -0.023 | ralimetinib 0.006 | [10] -0.038 | [11] -0.047 | [12] -0.043 | [13] -0.041 | [14] 0.033 | [15] -0.036 | [16] 0.015

PFKFB4 (UniProt Q16877)
Sequence of UniProt Q16877 (Q16877 whole entry, looked up): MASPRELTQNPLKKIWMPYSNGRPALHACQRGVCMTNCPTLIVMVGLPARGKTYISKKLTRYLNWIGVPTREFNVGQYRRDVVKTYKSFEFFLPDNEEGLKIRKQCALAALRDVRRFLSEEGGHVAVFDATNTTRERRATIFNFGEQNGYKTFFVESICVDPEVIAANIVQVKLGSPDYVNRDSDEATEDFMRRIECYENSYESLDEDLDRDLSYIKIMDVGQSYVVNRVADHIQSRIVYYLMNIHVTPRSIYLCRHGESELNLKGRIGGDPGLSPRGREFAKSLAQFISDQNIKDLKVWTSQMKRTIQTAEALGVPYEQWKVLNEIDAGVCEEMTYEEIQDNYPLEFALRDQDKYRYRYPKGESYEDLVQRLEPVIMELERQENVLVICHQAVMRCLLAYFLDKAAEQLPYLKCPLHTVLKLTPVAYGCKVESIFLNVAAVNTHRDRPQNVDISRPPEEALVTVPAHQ
inactive: erlotinib 0.02 | [1] 0.044 | [2] 0.041 | [3] -0.024 | [4] -0.031 | [5] 0.096 | [6] -0.083 | [7] -0.003 | [8] 0.067 | IRAK-1-4 Inhibitor I -0.023 | ibrutinib 0.022 | [9] -0.005 | ralimetinib 0.1 | [10] -0.032 | [11] -0.004 | [13] -0.008 | [14] -0.003 | [15] 0.093 | [16] 0.011

PHKA2 (UniProt P46019)
inactive: erlotinib 0.048 | [1] -0.051 | [2] 0.032 | [3] 0.052 | [4] 0.044 | [5] -0.058 | [6] 0.012 | [7] 0.027 | [8] 0.033 | IRAK-1-4 Inhibitor I 0.03 | ibrutinib -0.032 | [9] 0.095 | ralimetinib -0.022 | [10] -0.097 | [11] -0.016 | [12] -0.03 | [13] -0.076 | [14] 0.007 | [15] 0.013 | [16] -0.015
